mHTT-CaM PPI inh = mHTT-calmodulin interaction abrogation; actives 3.6% (n = 190,000); AlphaScreen His-mHTT/GST-CaM binding, luminescence; inhibition, % at 15 µM; P42858;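 note: 0% = both proteins with DMSO and 100% = one protein alone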
Pf apPOL block = Pf-apPOL DNA polymerase inhibition. Recombinant Pf-apPOL, molecular beacon fluorescence, 1.5 h. inhibition, % at 10 µM. actives 0.25% (n = 210,000). AID 1794808
Active calls of the source: *. The sample as a whole holds a higher share of hits than the screen did. Cut-off read from the data, not from the text of the source: active = inhibition above about 50%; inactive = the rest.

COc1ccc(-c2nnc(NC(=O)c3ccc(S(=O)(=O)N4CCCCCC4)cc3)o2)cc1 was read as mHTT-CaM PPI inh 8.0 and Pf apPOL block -0.2.
`COc1cccc(/C=C2N=C(/C=C/c3ccc(C)cc3)OC/2=O)c1` gave mHTT-CaM PPI inh 3.0 and Pf apPOL block -0.9.
Screening CC(C)c1ccc(S(=O)(=O)N=C2C=CC(=O)C=C2)cc1 returned mHTT-CaM PPI inh 86.0* and Pf apPOL block 0.6.
O=C(C1CCN(c2nnc(-c3ccccc3)o2)CC1)N1CCC(Cc2ccccc2)CC1 was read as mHTT-CaM PPI inh 69.7* and Pf apPOL block -7.1.
Screening COCc1cc(C)nc2sc(-c3ccc([N+](=O)[O-])cc3)c(-n3cccc3)c12 returned mHTT-CaM PPI inh 4.0 and Pf apPOL block -2.9.
Screening COc1cccc(C2=NC(c3ccc(F)cc3)NC(c3ccc(OC)cc3O)C2)c1 (stereo not given) returned mHTT-CaM PPI inh 53.0* and Pf apPOL block -4.6.
Screening CCCCC(=O)N1CCc2c(c(C(=O)NCc3cccc(C)c3)nn2C)C1 returned mHTT-CaM PPI inh 58.7* and Pf apPOL block 1.6.
For CCOc1ccc(NC(=O)c2cc3nc(-c4ccc5c(c4)OCO5)cc(C(F)(F)F)n3n2)cc1 the results were mHTT-CaM PPI inh 0.0 and Pf apPOL block 4.5.
Screening COc1ccc(C2Nc3ccccc3NC3=C2C(=O)CC(c2ccccc2)C3)cc1 (stereo not given) returned mHTT-CaM PPI inh 26.4 and Pf apPOL block -2.1.
For O=C(CSc1cn(Cc2cccc(F)c2)c2ccccc12)N1CCCCC1 the results were mHTT-CaM PPI inh 27.0 and Pf apPOL block 2.9.
Cc1cc(C)cc(C(=O)N2CCCC(C(=O)NCc3ccccn3)C2)c1 (stereo not given) was read as mHTT-CaM PPI inh -0.9 and Pf apPOL block 2.6.
For CCOc1ccc(N2CC(c3nnc(NC(=O)C4CC4)o3)CC2=O)cc1 (stereo not given) the results were mHTT-CaM PPI inh 11.0 and Pf apPOL block -2.9.
`COc1ccc(C2CC(O)(c3ccccc3)Oc3cc(OC)ccc32)cc1` (stereo not given) gave mHTT-CaM PPI inh 80.5* and Pf apPOL block -3.0.
`O=C(Nc1ccccc1Cl)c1ccc(Cl)c(S(=O)(=O)N2CCCCCC2)c1` gave mHTT-CaM PPI inh -2.6 and Pf apPOL block -2.9.
COc1ccc(N=Cc2cc3c(cc2O)OC(N)=C(C#N)C3c2cccc(F)c2)cc1 (stereo not given) was read as mHTT-CaM PPI inh 81.0* and Pf apPOL block 3.7.
Screening CCCC(=O)NC(C)c1nc2ccccc2n1Cc1ccccc1F (stereo not given) returned mHTT-CaM PPI inh 4.0 and Pf apPOL block -1.1.
For O=C(c1cc2cn(C3CC3)cc2s1)N1CCN(C2CCCCC2)CC1 the results were mHTT-CaM PPI inh 54.8* and Pf apPOL block 0.0.
CC(=O)COc1ccc2c(c1)OC(=CC=Cc1ccccc1)C2=O was read as mHTT-CaM PPI inh 87.7* and Pf apPOL block 7.1.
COc1ccc(C2=NN(C(=O)CN3CCOCC3)C(c3ccc(C)cc3C)C2)cc1 (stereo not given) was read as mHTT-CaM PPI inh 49.5 and Pf apPOL block -3.7.
`CCOC(=O)N1CCc2c(nc(-c3ccc(F)cc3)n(CC(=O)Nc3ccccc3)c2=O)C1` gave mHTT-CaM PPI inh 16.7 and Pf apPOL block 6.6.
O=C(Nc1ccc(OCc2ccccc2)cc1)C1CCN(C(=O)c2ccccc2Cl)CC1 was read as mHTT-CaM PPI inh 10.7 and Pf apPOL block 0.9.
For CC1(C(=O)NC2CCCCCC2)Oc2cccnc2NC1=O (stereo not given) the results were mHTT-CaM PPI inh -6.9 and Pf apPOL block -2.1.
Screening Nc1ccc(-c2nc3c(Cl)cc(N)cc3[nH]2)cc1 returned mHTT-CaM PPI inh 40.0 and Pf apPOL block -0.5.
`CC(C)CNC(=O)N1CCC(C(=O)NCc2csc(-c3ccccc3)n2)CC1` gave mHTT-CaM PPI inh 1.2 and Pf apPOL block -8.5.
O=C(Nc1cccc(-c2nc3ccccc3[nH]2)c1)c1ccc(Br)o1 was read as mHTT-CaM PPI inh 25.0 and Pf apPOL block 102.4*.
Screening O=C(c1ccco1)N1CCCC(c2ccnc(Nc3ccccc3)n2)C1 (stereo not given) returned mHTT-CaM PPI inh 21.9 and Pf apPOL block -3.6.
`COc1ccc(C(NC(=O)c2ccccc2)NC(=O)c2ccccc2)c(OC)c1` gave mHTT-CaM PPI inh 17.0 and Pf apPOL block 0.7.
CC(C)Sc1ccc(Cc2nnc(NC(=O)Cc3ccc(F)cc3)o2)cc1 was read as mHTT-CaM PPI inh -17.7 and Pf apPOL block -21.0.
`Fc1ccccc1N1CCN(Cn2cnc3ccccc32)CC1` gave mHTT-CaM PPI inh -5.3.
Screening Cc1cccnc1NC(c1ccc([N+](=O)[O-])cc1)c1ccc2cccnc2c1O (stereo not given) returned mHTT-CaM PPI inh 100.3* and Pf apPOL block -253.4.
For CC(=O)Nc1ccc(C(=O)NCc2cccnc2)c(N2CCCCC2)c1 the results were mHTT-CaM PPI inh -3.6 and Pf apPOL block 2.7.
`Fc1ccc(-c2nnc(Cc3nc(-c4ccccc4)no3)o2)cc1` gave mHTT-CaM PPI inh -2.7 and Pf apPOL block -2.9.
COc1cc(/C=C2/C(=O)N(c3ccc(C)c(Cl)c3)N=C2C)ccc1O was read as mHTT-CaM PPI inh 52.0* and Pf apPOL block -2.4.
Cn1nc2c(c1NC(=O)C1(c3ccc(Cl)cc3)CCCC1)CCC2 was read as mHTT-CaM PPI inh -10.9 and Pf apPOL block 0.3.
`Cc1ccccc1C(=O)N1CCCC(c2ccnc(-c3ccc(F)cc3)n2)C1` (stereo not given) gave mHTT-CaM PPI inh 73.4* and Pf apPOL block 0.3.
COc1ccc(OC)c(/C=C2/SC(N3CCCC3)=NC2=O)c1 was read as mHTT-CaM PPI inh 2.0 and Pf apPOL block -3.3.
Screening O=C(c1ccccn1)N1CC(c2nc(-c3cccc(Cl)c3)no2)C1 returned mHTT-CaM PPI inh -7.1 and Pf apPOL block -8.2.
`Cc1cc(C)c(NC(=O)CN(C)S(=O)(=O)c2ccc3[nH]c4c(c3c2)CCCC4)c(C)c1` gave mHTT-CaM PPI inh 37.5 and Pf apPOL block -3.8.
Screening CC(=O)Nc1ccc(N=Cc2cc(C)cc(I)c2O)cc1 returned mHTT-CaM PPI inh 65.0* and Pf apPOL block -7.3.
Screening C=CCOc1c(Br)cc(/C=C2\C(=O)ON=C2C)cc1OC returned mHTT-CaM PPI inh 21.0 and Pf apPOL block -1.9.
CCOc1ccccc1NC(=O)c1c(N)sc2c1CCC2 was read as mHTT-CaM PPI inh 32.8 and Pf apPOL block -5.1.
For O=C(Cc1cccc(F)c1)N1CCCC1c1nc(-c2cccc(Cl)c2)no1 (stereo not given) the results were mHTT-CaM PPI inh 0.6 and Pf apPOL block 0.8.
`O=C(c1cc2ccccc2o1)N1CCN(c2ccc(C(F)(F)F)cc2[N+](=O)[O-])CC1` gave mHTT-CaM PPI inh 47.0 and Pf apPOL block 17.3.
`CC(C)(C)c1ccc(S(=O)(=O)N2CCc3nc[nH]c3C2)cc1` gave mHTT-CaM PPI inh 2.5 and Pf apPOL block 0.2.
CC1(C)CC(=O)C2=C(C1)Nc1ccccc1N(C(=O)C(F)(F)F)C2c1cccnc1 (stereo not given) was read as mHTT-CaM PPI inh 4.0 and Pf apPOL block 62.7*.
Screening O=C(CSc1cn(Cc2ccc(F)cc2)c2ccccc12)N1CCOCC1 returned mHTT-CaM PPI inh 33.0 and Pf apPOL block 1.6.
CCOc1ccc(-c2nc3s/c(=C\c4cccc(F)c4)c(=O)n3n2)cc1 was read as mHTT-CaM PPI inh -3.0 and Pf apPOL block 2.7.

Assay outcomes (PubChem BioAssay)
